The values below come from ChEMBL document CHEMBL2218924, “A broad activity screen in support of a chemogenomic map for kinase signalling research and drug discovery” (Biochem J, 2013).

Assay [1] addresses T1, Mitogen-activated protein kinase kinase kinase 7 (Homo sapiens) (UniProt O43318).
T1 sequence (whole entry): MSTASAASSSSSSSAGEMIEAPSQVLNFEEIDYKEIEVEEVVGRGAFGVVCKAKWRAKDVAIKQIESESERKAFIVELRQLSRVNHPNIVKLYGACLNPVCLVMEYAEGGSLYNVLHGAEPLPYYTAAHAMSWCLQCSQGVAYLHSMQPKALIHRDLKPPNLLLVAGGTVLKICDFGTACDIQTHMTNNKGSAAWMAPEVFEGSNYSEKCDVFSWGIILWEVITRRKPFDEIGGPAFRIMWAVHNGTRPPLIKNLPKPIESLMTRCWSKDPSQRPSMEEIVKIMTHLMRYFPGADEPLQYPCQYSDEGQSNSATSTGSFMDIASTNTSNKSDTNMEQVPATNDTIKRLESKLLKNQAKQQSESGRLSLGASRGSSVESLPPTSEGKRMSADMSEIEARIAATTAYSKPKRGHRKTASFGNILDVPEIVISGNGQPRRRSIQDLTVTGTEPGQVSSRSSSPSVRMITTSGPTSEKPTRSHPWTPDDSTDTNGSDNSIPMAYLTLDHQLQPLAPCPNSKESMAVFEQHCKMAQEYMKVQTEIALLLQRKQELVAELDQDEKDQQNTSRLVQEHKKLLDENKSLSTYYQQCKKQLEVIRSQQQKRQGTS
The conditions noted are these: at 1 µM.

Assay [2] has as its target T1, Mitogen-activated protein kinase kinase kinase 7 (Homo sapiens). The note with it: at 10 µM.
Assay [3] has as its target T2, Serine/threonine-protein kinase TAO1 (Homo sapiens) (UniProt Q7L7X3).
T2 sequence (whole entry): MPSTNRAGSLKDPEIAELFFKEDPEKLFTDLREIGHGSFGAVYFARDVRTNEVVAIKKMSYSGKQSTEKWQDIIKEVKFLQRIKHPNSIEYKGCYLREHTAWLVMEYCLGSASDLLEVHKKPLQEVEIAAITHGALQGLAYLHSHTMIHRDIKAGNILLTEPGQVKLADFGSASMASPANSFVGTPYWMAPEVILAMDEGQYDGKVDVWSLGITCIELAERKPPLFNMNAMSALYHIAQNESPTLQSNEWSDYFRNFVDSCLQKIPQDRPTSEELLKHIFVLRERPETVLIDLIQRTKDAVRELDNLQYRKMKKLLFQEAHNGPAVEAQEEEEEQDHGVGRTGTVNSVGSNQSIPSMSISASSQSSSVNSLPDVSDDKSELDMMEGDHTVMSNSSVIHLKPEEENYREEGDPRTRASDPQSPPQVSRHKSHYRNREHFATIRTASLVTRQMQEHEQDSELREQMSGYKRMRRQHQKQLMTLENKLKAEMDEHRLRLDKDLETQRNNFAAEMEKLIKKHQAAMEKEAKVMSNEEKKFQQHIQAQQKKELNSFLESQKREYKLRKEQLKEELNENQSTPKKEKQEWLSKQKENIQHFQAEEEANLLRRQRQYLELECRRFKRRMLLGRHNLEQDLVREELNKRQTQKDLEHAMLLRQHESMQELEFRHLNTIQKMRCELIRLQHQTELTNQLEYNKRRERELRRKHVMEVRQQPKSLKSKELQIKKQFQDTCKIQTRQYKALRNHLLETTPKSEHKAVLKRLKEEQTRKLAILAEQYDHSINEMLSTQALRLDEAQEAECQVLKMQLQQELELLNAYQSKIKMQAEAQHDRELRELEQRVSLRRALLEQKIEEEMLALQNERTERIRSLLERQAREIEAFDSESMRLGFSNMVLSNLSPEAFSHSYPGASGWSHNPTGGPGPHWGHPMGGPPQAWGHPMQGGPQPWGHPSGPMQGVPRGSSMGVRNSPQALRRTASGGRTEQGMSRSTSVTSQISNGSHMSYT
The conditions noted are these: at 1 µM.

Assay [4] deals with T2, Serine/threonine-protein kinase TAO1 (Homo sapiens). The conditions noted are these: at 10 µM.
In assay [5] the target is T3, Serine/threonine-protein kinase TAO2 (Homo sapiens) (UniProt Q9UL54).
T3 sequence (whole entry): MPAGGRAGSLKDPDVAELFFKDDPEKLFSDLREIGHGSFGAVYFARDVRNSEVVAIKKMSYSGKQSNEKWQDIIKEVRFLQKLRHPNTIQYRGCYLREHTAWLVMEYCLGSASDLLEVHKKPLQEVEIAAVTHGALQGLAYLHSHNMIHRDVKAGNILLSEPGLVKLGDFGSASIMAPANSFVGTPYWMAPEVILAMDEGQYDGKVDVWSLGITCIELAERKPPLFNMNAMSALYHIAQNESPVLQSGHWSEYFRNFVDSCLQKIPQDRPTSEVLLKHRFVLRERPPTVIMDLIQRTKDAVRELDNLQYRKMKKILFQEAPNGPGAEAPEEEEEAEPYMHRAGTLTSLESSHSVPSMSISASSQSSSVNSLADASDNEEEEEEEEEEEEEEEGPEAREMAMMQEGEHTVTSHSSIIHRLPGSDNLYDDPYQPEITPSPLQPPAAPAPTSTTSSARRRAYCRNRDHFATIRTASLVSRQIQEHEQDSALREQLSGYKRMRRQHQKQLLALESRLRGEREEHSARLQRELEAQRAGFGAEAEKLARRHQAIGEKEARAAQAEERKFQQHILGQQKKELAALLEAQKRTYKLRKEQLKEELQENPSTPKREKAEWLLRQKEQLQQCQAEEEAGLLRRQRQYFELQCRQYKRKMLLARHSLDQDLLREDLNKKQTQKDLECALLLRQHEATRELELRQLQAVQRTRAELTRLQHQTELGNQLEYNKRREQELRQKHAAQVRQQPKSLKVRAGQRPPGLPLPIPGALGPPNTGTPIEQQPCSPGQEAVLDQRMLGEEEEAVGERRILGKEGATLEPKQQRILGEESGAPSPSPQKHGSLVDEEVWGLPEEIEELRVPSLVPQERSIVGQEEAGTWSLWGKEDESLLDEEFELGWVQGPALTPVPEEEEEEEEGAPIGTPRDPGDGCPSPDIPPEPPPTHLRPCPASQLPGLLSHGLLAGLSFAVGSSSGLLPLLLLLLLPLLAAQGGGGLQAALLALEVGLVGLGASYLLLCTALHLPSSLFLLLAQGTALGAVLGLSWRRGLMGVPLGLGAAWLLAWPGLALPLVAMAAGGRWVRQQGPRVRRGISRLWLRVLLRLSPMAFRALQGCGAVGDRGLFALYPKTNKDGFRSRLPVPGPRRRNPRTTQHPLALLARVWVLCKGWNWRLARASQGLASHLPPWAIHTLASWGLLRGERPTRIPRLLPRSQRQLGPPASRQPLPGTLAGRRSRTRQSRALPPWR
The conditions noted are these: at 1 µM.

Assay [6] concerns the target T3, Serine/threonine-protein kinase TAO2 (Homo sapiens). The note with it: at 10 µM.
The target of assay [7] is T4, Serine/threonine-protein kinase TAO3 (Homo sapiens) (UniProt Q9H2K8).
T4 sequence (whole entry): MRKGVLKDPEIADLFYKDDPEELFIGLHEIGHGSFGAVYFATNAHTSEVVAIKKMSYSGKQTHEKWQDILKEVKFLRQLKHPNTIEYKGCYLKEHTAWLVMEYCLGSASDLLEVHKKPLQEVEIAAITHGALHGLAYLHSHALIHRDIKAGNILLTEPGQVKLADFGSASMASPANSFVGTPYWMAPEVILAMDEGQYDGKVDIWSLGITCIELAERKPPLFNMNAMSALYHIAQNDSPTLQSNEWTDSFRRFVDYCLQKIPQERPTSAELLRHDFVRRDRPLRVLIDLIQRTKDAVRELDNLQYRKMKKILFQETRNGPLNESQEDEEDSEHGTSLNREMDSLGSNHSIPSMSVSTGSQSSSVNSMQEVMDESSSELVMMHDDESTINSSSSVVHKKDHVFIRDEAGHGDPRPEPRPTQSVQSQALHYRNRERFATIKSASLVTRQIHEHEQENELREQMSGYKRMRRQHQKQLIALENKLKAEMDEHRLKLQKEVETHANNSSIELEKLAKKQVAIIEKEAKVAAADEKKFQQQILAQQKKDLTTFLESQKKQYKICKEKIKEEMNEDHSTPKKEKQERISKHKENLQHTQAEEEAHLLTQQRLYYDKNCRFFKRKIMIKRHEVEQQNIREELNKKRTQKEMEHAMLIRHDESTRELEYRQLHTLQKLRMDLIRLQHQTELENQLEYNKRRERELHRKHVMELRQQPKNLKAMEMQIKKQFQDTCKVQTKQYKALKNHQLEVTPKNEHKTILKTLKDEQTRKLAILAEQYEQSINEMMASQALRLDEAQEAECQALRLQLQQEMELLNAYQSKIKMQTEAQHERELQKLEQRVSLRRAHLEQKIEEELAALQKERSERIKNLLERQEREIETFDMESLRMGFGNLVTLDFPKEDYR
The conditions noted are these: at 1 µM.

Assay [8] addresses T4, Serine/threonine-protein kinase TAO3 (Homo sapiens). The note with it: at 10 µM.
Assay [9] deals with T5, Serine/threonine-protein kinase TBK1 (Homo sapiens) (UniProt Q9UHD2).
T5 sequence (whole entry): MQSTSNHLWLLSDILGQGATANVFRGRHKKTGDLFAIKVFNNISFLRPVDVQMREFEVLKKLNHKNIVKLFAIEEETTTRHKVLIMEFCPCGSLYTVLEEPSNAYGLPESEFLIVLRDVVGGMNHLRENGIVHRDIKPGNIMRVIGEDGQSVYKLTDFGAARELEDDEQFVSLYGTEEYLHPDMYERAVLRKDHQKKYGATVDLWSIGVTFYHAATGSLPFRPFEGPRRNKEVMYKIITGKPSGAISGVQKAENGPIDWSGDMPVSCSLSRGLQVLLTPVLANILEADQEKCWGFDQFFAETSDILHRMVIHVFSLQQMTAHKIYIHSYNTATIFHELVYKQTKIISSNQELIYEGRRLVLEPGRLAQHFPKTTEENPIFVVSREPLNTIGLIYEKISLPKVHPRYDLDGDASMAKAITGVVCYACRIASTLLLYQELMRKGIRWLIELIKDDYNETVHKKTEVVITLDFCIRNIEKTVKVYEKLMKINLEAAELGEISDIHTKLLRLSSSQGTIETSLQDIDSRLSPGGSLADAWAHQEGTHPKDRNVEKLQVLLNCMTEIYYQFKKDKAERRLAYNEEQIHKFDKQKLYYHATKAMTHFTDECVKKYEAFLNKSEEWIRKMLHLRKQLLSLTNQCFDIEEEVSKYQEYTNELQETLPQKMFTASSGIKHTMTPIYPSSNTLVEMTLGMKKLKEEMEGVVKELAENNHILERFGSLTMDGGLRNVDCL
The conditions noted are these: at 1 µM.

As for `Oc1c2ccccc2c2c3c(cccc13)N=N2`, the residual activity in assay [1] was determined as 41%; in assay [2], 19%; in [3], 69%; in assay [4], 25%; in [5], 101%; in assay [6], 69%. Further, the results for the residual activity in [7], in assay [8] and in assay [9] were 69%, 27% and 35%, respectively.
